Source: PubChem BioAssay AID1159580 (chemical genetic matrix, 2015)
Screen size: about 5,500 compounds; about 2,000 (36%) were called active. About 18% were inconclusive and are not listed. The list shows a part of the results. Values without a mark were called inactive. Cut-off read from the data, not from the text of the source: active = normalized growth mostly below about 0.91 (no sharp cut-off); inconclusive = no clear call, values can overlap the other calls; inactive = mostly above about 0.92.

Test: chemical genetic growth profiling, strain panel (AID 1159580);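 note: tested at 20 µM; growth read once vehicle control cultures reached saturation at 30 °C; 1 = growth at the plate median or of vehicle wells; lower values mean less growth of the strain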
Details: S. cerevisiae deletion strains, growth OD

**Q.** With `COc1cc(NC(=S)Nc2ccccc2OC(F)(F)F)cc(C(F)(F)F)c1` as the compound, how does the normalized growth (locus YAR019C, strain CDC15, hits give low values) read?
**A.** 0.969

**Q.** What about the normalized growth (locus YBL105C, strain PKC1, hits give low values) of the same compound?
**A.** 0.977

**Q.** And the normalized growth (locus YBR135W, strain CKS1, hits give low values)?
**A.** 0.977

**Q.** What about the normalized growth (locus YBR136W, strain MEC1, hits give low values) of the same compound?
**A.** 0.975

**Q.** And the normalized growth (locus YBR160W, strain CDC28, hits give low values)?
**A.** 0.972

**Q.** What about the normalized growth (locus YDL017W, strain CDC7, hits give low values) of the same compound?
**A.** 0.982

**Q.** What about the normalized growth (locus YDL028C, strain MPS1, hits give low values) of the same compound?
**A.** 0.962

**Q.** And the normalized growth (locus YDL101C, strain DUN1, hits give low values)?
**A.** 0.99

**Q.** What about the normalized growth (locus YDL108W, strain KIN28, hits give low values) of the same compound?
**A.** 0.965

**Q.** What about the normalized growth (locus YDL132W, strain cdc53, hits give low values) of the same compound?
**A.** 0.974

**Q.** What about the normalized growth (locus YDL214C, strain PRR2, hits give low values) of the same compound?
**A.** 0.937

**Q.** What about the normalized growth (locus YDR052C, strain DBF4, hits give low values) of the same compound?
**A.** 0.991

**Q.** What about the normalized growth (locus YDR054C, strain cdc34, hits give low values) of the same compound?
**A.** 0.975

**Q.** What about the normalized growth (locus YDR226W, strain ADK1, hits give low values) of the same compound?
**A.** 0.977

**Q.** And the normalized growth (locus YDR477W, strain SNF1, hits give low values)?
**A.** 0.945

**Q.** What about the normalized growth (locus YER123W, strain YCK3, hits give low values) of the same compound?
**A.** 0.931

**Q.** And the normalized growth (locus YER133W, strain GLC7, hits give low values)?
**A.** 0.948

**Q.** What about the normalized growth (locus YFL009W, strain cdc4, hits give low values) of the same compound?
**A.** 0.967

**Q.** And the normalized growth (locus YFL029C, strain CAK1, hits give low values)?
**A.** 0.962

**Q.** What about the normalized growth (locus YFR003C, strain YPI1, hits give low values) of the same compound?
**A.** 0.987

**Q.** And the normalized growth (locus YFR019W, strain FAB1, hits give low values)?
**A.** 0.983

**Q.** And the normalized growth (locus YFR028C, strain CDC14, hits give low values)?
**A.** 0.969

**Q.** And the normalized growth (locus YGR040W, strain KSS1, hits give low values)?
**A.** 0.951

**Q.** What about the normalized growth (locus YGR052W, strain FMP48, hits give low values) of the same compound?
**A.** 0.994

**Q.** What about the normalized growth (locus YGR092W, strain DBF2, hits give low values) of the same compound?
**A.** 0.962

**Q.** What about the normalized growth (locus YHR030C, strain SLT2, hits give low values) of the same compound?
**A.** 0.824 (active)

**Q.** What about the normalized growth (locus YHR079C, strain IRE1, hits give low values) of the same compound?
**A.** 0.985

**Q.** And the normalized growth (locus YHR082C, strain KSP1, hits give low values)?
**A.** 0.972

**Q.** And the normalized growth (locus YHR205W, strain SCH9, hits give low values)?
**A.** 0.922

**Q.** What about the normalized growth (locus YIL147C, strain SLN1, hits give low values) of the same compound?
**A.** 0.961

**Q.** What about the normalized growth (locus YJL095W, strain BCK1, hits give low values) of the same compound?
**A.** 0.956

**Q.** What about the normalized growth (locus YJL128C, strain PBS2, hits give low values) of the same compound?
**A.** 0.929

**Q.** And the normalized growth (locus YJL157C, strain FAR1, hits give low values)?
**A.** 0.962

**Q.** What about the normalized growth (locus YJR016C, strain ILV3, hits give low values) of the same compound?
**A.** 0.989

**Q.** What about the normalized growth (locus YJR066W, strain TOR1 (second series), hits give low values) of the same compound?
**A.** 1

**Q.** And the normalized growth (locus YJR066W, strain TOR1, hits give low values)?
**A.** 0.926

**Q.** What about the normalized growth (locus YKL048C, strain ELM1, hits give low values) of the same compound?
**A.** 0.971

**Q.** And the normalized growth (locus YKL067W, strain YNK1, hits give low values)?
**A.** 0.926

**Q.** What about the normalized growth (locus YKL101W, strain HSL1, hits give low values) of the same compound?
**A.** 0.937

**Q.** What about the normalized growth (locus YKL193C, strain SDS22, hits give low values) of the same compound?
**A.** 0.977

**Q.** And the normalized growth (locus YKL203C, strain TOR2, hits give low values)?
**A.** 1.03

**Q.** What about the normalized growth (locus YLR113W, strain HOG1, hits give low values) of the same compound?
**A.** 0.886

**Q.** What about the normalized growth (locus YLR133W, strain CKI1, hits give low values) of the same compound?
**A.** 0.96

**Q.** What about the normalized growth (locus YLR403W, strain SFP1, hits give low values) of the same compound?
**A.** 0.968

**Q.** And the normalized growth (locus YML070W, strain DAK1, hits give low values)?
**A.** 0.94

**Q.** What about the normalized growth (locus YMR001C, strain CDC5, hits give low values) of the same compound?
**A.** 0.959

**Q.** What about the normalized growth (locus YMR205C, strain PFK2 (second series), hits give low values) of the same compound?
**A.** 0.962

**Q.** And the normalized growth (locus YMR277W, strain FCP1, hits give low values)?
**A.** 0.954

**Q.** And the normalized growth (locus YNL006W, strain LST8, hits give low values)?
**A.** 0.978

**Q.** And the normalized growth (locus YNL020C, strain ARK1, hits give low values)?
**A.** 0.965

**Q.** And the normalized growth (locus YNL161W, strain CBK1, hits give low values)?
**A.** 0.977

**Q.** And the normalized growth (locus YNL183C, strain NPR1, hits give low values)?
**A.** 1.01

**Q.** And the normalized growth (locus YNL207W, strain RIO2, hits give low values)?
**A.** 0.985

**Q.** What about the normalized growth (locus YNL222W, strain SSU72, hits give low values) of the same compound?
**A.** 0.965

**Q.** And the normalized growth (locus YNL307C, strain MCK1 (second series), hits give low values)?
**A.** 0.956

**Q.** And the normalized growth (locus YOL078W, strain AVO1, hits give low values)?
**A.** 0.97

**Q.** And the normalized growth (locus YOL136C, strain PFK27, hits give low values)?
**A.** 0.935

**Q.** What about the normalized growth (locus YOR061W, strain CKA2, hits give low values) of the same compound?
**A.** 0.962

**Q.** What about the normalized growth (locus YOR119C, strain RIO1, hits give low values) of the same compound?
**A.** 0.964

**Q.** And the normalized growth (locus YOR231W, strain MKK1, hits give low values)?
**A.** 0.945

**Q.** And the normalized growth (locus YOR329C, strain SCD5, hits give low values)?
**A.** 0.99

**Q.** What about the normalized growth (locus YPL031C, strain PHO85, hits give low values) of the same compound?
**A.** 0.957

**Q.** What about the normalized growth (locus YPL153C, strain RAD53, hits give low values) of the same compound?
**A.** 0.952

**Q.** What about the normalized growth (locus YPL204W, strain HRR25, hits give low values) of the same compound?
**A.** 0.957

**Q.** What about the normalized growth (locus YPL209C, strain IPL1, hits give low values) of the same compound?
**A.** 0.976

**Q.** And the normalized growth (locus YPL256C, strain CLN2, hits give low values)?
**A.** 0.927

**Q.** What about the normalized growth (locus YPR025C, strain CCL1, hits give low values) of the same compound?
**A.** 0.984

**Q.** What about the normalized growth (locus YPR106W, strain ISR1, hits give low values) of the same compound?
**A.** 0.974

**Q.** What about the normalized growth (locus YPR111W, strain DBF20, hits give low values) of the same compound?
**A.** 0.953

**Q.** And the normalized growth (strain NNK1, hits give low values)?
**A.** 0.974

**Q.** What about the normalized growth (strain TSCII, hits give low values) of the same compound?
**A.** 0.97
